# PubChem BioAssay (NCI)
# Several values for one entry are separate records, joined by “and”; a condition that tells them apart may be missing. Equal values may be shown once. This is part of a sample that, as a whole, favours compounds with a hit. Of some 79,000 tested, about 15% had one in any assay. A structure can be active in one record and inactive in another. Activity calls are given as the source filed them. Cut-off read from the data, not from the text of the source: active = growth inhibition above about 70%; inactive = the rest.
# What was measured:
# [1] = NCI Yeast Anticancer Drug Screen. Data for the rad52 strain (AID 147);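 note: 0% = growth of vehicle-treated control cultures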; conditions: S. cerevisiae rad52 mutant growth inhibition, stronger effect = higher value
# Outline: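 Inhibition of yeast growth, referenced to vehicle controls, was the measured output for a strain with defective DNA damage repair.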
# [2] = NCI Yeast Anticancer Drug Screen. Data for the wt1 strain (AID 149);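 note: 0% = growth of vehicle-treated wt1 cultures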; conditions: S. cerevisiae wt1 strain (SPY 50644) growth inhibition, stronger effect = higher value
# Outline: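 wt1 strain grown with compound or vehicle; inhibition taken from the growth difference.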
# [3] = NCI Yeast Anticancer Drug Screen. Data for the rad50EPP+ strain (AID 151);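 note: 0% = growth of vehicle-treated control cultures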; conditions: S. cerevisiae rad50 mutant strain, stronger effect = higher value
# Outline: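 Genetically defined yeast (rad50EPP+, DNA damage repair alteration) is grown with compound, and inhibition of growth is expressed relative to vehicle-treated controls.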
# [4] = NCI Yeast Anticancer Drug Screen. Data for the mgt1 strain (AID 153); conditions: S. cerevisiae mgt1 mutant growth inhibition, stronger effect = higher value
# Outline: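 In the mgt1 strain, test compounds were added and growth inhibition was determined relative to vehicle-treated controls.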
# [5] = NCI Yeast Anticancer Drug Screen. Data for the rad50 strain (AID 155);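 note: 0% = growth of vehicle-only cultures of the same strain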; conditions: S. cerevisiae rad50 strain growth inhibition, stronger effect = higher value
# Outline: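 DNA repair mutant yeast, compound exposure, growth read-out; inhibition is taken relative to vehicle.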
# [6] = NCI Yeast Anticancer Drug Screen. Data for the mec2-1 strain (AID 157); conditions: S. cerevisiae mec2-1 strain, stronger effect = higher value
# Outline: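 Each compound was tested on mec2-1 yeast, a strain altered in DNA damage repair or cell cycle control. Growth inhibition is reported relative to vehicle.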
# [7] = NCI Yeast Anticancer Drug Screen. Data for the sgs1 mgt1 strain (AID 161);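 note: 0% = growth of cultures given vehicle only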; conditions: S. cerevisiae sgs1 mgt1 strain, stronger effect = higher value
# Outline: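 Test agents were incubated with a DNA-repair-mutant yeast strain. Growth was then read and compared against vehicle-treated controls.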
# [8] = NCI Yeast Anticancer Drug Screen. Data for the CLN2oe strain (AID 163);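 note: 0% = growth of vehicle-only control cultures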; conditions: S. cerevisiae CLN2oe strain, stronger effect = higher value
# Outline: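 First, the altered yeast strain was treated with each compound; second, its growth was measured; finally, inhibition was derived by comparison with vehicle controls.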
# [9] = NCI Yeast Anticancer Drug Screen. Data for the cln2 rad14 strain (AID 165);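 note: 0% = growth equal to vehicle treated cultures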; conditions: S. cerevisiae cln2 rad14 strain, stronger effect = higher value
# Outline: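 Test compounds were added to cln2 rad14 yeast cultures; inhibition of growth was then determined by comparison with vehicle treatment.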
# [10] = NCI Yeast Anticancer Drug Screen. Data for the bub3 strain (AID 167); conditions: S. cerevisiae bub3 mutant strain, stronger effect = higher value
# Outline: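 In this screen, a yeast mutant lacking normal mitotic checkpoint function is challenged with compound. Relative growth versus vehicle gives the inhibition value.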
# [11] = NCI Yeast Anticancer Drug Screen. Data for the wt2 strain (AID 169);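 note: 0% = growth of vehicle-treated yeast cultures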; conditions: S. cerevisiae wt2 strain growth inhibition, stronger effect = higher value
# Outline: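 The panel's yeast strains carry defined changes in DNA repair or cell cycle genes. Each strain is grown with compound, and growth loss is scored relative to vehicle.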
# [12] = NCI Yeast Anticancer Drug Screen. Data for the mlh1 strain (AID 171);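 note: 0% = growth of vehicle-treated control cultures of the same strain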; conditions: S. cerevisiae mlh1 strain growth inhibition, stronger effect = higher value
# Outline: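 Inhibition values reflect reduced yeast growth in the presence of compound, referenced to vehicle controls, using a strain chosen for its alteration in DNA repair or cell cycle control.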
# [13] = NCI Yeast Anticancer Drug Screen. Data for the sgs1 strain (AID 173);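 note: 0% = growth of vehicle-only control cultures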; conditions: S. cerevisiae sgs1 mutant, stronger effect = higher value
# Outline: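 Vehicle-treated cultures served as reference for growth inhibition of a yeast strain altered in DNA damage repair or cell cycle control after compound exposure.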
# [14] = NCI Yeast Anticancer Drug Screen. Data for the mlh1 rad18 strain (AID 175); conditions: S. cerevisiae mlh1 rad18 strain growth inhibition, stronger effect = higher value
# Outline: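 Inhibition values reflect reduced growth of mutant yeast versus vehicle-treated controls following compound exposure; the mutations affect DNA damage repair.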
# [15] = NCI Yeast Anticancer Drug Screen. Data for the rad18 strain (AID 177); conditions: S. cerevisiae rad18 mutant growth inhibition, stronger effect = higher value
# Outline: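 Steps: expose repair-mutant yeast to compound; measure growth; express as inhibition relative to vehicle control.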
# [16] = at 5.0 µM (retest, dose inferred, filed as 0.5)
# [17] = at 50.0 µM (retest, dose inferred, filed as 5.0)
smiles,measurement,setting,value
CC(C)(C)c1ccc(NS(=O)(=O)c2ccc(N)cc2)cc1,growth inhibition,[1]; at 1.2 µM,-1% (inactive)
same,growth inhibition,[1]; at 3.7 µM,-1% (inactive)
same,growth inhibition,[1]; at 11.0 µM,1% (inactive)
same,growth inhibition,[1]; at 33.0 µM,6% (inactive)
same,growth inhibition,[1]; at 100.0 µM,46% (inactive)
same,growth inhibition,[2]; at 1.2 µM,1% (inactive)
same,growth inhibition,[2]; at 3.7 µM,2% (inactive)
same,growth inhibition,[2]; at 11.0 µM,3% (inactive)
same,growth inhibition,[2]; at 33.0 µM,3% (inactive)
same,growth inhibition,[2]; at 100.0 µM,12% (inactive)
same,growth inhibition,[3]; at 1.2 µM,4% (inactive)
same,growth inhibition,[3]; at 3.7 µM,8% (inactive)
same,growth inhibition,[3]; at 11.0 µM,10% (inactive)
same,growth inhibition,[3]; at 33.0 µM,11% (inactive)
same,growth inhibition,[3]; at 100.0 µM,14% (inactive)
same,growth inhibition,[4]; at 1.2 µM,0% (inactive)
same,growth inhibition,[4]; at 3.7 µM,-1% (inactive)
same,growth inhibition,[4]; at 11.0 µM,1% (inactive)
same,growth inhibition,[4]; at 33.0 µM,2% (inactive)
same,growth inhibition,[4]; at 100.0 µM,28% (inactive)
same,growth inhibition,[5]; at 1.2 µM,4% (inactive)
same,growth inhibition,[5]; at 3.7 µM,3% (inactive)
same,growth inhibition,[5]; [16],0% (inactive)
same,growth inhibition,[5]; at 11.0 µM,14% (inactive)
same,growth inhibition,[5]; at 33.0 µM,9% (inactive)
same,growth inhibition,[5]; [17],-22% (inactive)
same,growth inhibition,[5]; at 50.0 µM,98.3% (active)
same,growth inhibition,[5]; at 100.0 µM,37% (inactive)
same,growth inhibition,[6]; at 1.2 µM,4% (inactive)
same,growth inhibition,[6]; at 3.7 µM,4% (inactive)
same,growth inhibition,[6]; [16],6% (inactive)
same,growth inhibition,[6]; at 11.0 µM,6% (inactive)
same,growth inhibition,[6]; at 33.0 µM,7% (inactive)
same,growth inhibition,[6]; [17],-5% (inactive)
same,growth inhibition,[6]; at 50.0 µM,94.3% (active)
same,growth inhibition,[6]; at 100.0 µM,38% (inactive)
same,growth inhibition,[7]; [16],0% (inactive)
same,growth inhibition,[7]; [17],-16% (inactive)
same,growth inhibition,[7]; at 50.0 µM,96.3% (active)
same,growth inhibition,[8]; at 1.2 µM,4% (inactive)
same,growth inhibition,[8]; at 3.7 µM,2% (inactive)
same,growth inhibition,[8]; at 11.0 µM,1% (inactive)
same,growth inhibition,[8]; at 33.0 µM,4% (inactive)
same,growth inhibition,[8]; at 100.0 µM,19% (inactive)
same,growth inhibition,[9]; [16],34% (inactive)
same,growth inhibition,[9]; [17],-111% (inactive)
same,growth inhibition,[9]; at 50.0 µM,98.4% (active)
same,growth inhibition,[10]; at 1.2 µM,0% (inactive)
same,growth inhibition,[10]; at 3.7 µM,5% (inactive)
same,growth inhibition,[10]; [16],28% (inactive)
same,growth inhibition,[10]; at 11.0 µM,9% (inactive)
same,growth inhibition,[10]; at 33.0 µM,18% (inactive)
same,growth inhibition,[10]; [17],-8% (inactive)
same,growth inhibition,[10]; at 50.0 µM,95.8% (active)
same,growth inhibition,[10]; at 100.0 µM,12% (inactive)
same,growth inhibition,[11]; at 1.2 µM,0% (inactive)
same,growth inhibition,[11]; at 3.7 µM,1% (inactive)
same,growth inhibition,[11]; at 11.0 µM,1% (inactive)
same,growth inhibition,[11]; at 33.0 µM,4% (inactive)
same,growth inhibition,[11]; at 100.0 µM,41% (inactive)
same,growth inhibition,[12]; at 1.2 µM,5% (inactive)
same,growth inhibition,[12]; at 3.7 µM,3% (inactive)
same,growth inhibition,[12]; at 11.0 µM,7% (inactive)
same,growth inhibition,[12]; at 33.0 µM,-13% (inactive)
same,growth inhibition,[12]; at 100.0 µM,48% (inactive)
same,growth inhibition,[13]; at 1.2 µM,3% (inactive)
same,growth inhibition,[13]; at 3.7 µM,6% (inactive)
same,growth inhibition,[13]; at 11.0 µM,14% (inactive)
same,growth inhibition,[13]; at 33.0 µM,17% (inactive)
same,growth inhibition,[13]; at 100.0 µM,60% (inactive)
same,growth inhibition,[14]; [16],-5% (inactive)
same,growth inhibition,[14]; [17],-5% (inactive)
same,growth inhibition,[14]; at 50.0 µM,97.2% (active)
same,growth inhibition,[15]; at 1.2 µM,3% (inactive)
same,growth inhibition,[15]; at 3.7 µM,3% (inactive)
same,growth inhibition,[15]; at 11.0 µM,15% (inactive)
same,growth inhibition,[15]; at 33.0 µM,23% (inactive)
same,growth inhibition,[15]; at 100.0 µM,54% (inactive)
c1ccc(-c2cnc3ccccc3c2)cc1,growth inhibition,[1]; at 1.2 µM,0% (inactive)
same,growth inhibition,[1]; at 3.7 µM,3% (inactive)
same,growth inhibition,[1]; at 11.0 µM,0% (inactive)
same,growth inhibition,[1]; at 33.0 µM,28% (inactive)
same,growth inhibition,[1]; at 100.0 µM,99% (active)
same,growth inhibition,[2]; at 1.2 µM,-7% (inactive)
same,growth inhibition,[2]; at 3.7 µM,-8% (inactive)
same,growth inhibition,[2]; at 11.0 µM,-12% (inactive)
same,growth inhibition,[2]; at 33.0 µM,-12% (inactive)
same,growth inhibition,[2]; at 100.0 µM,98% (active)
same,growth inhibition,[3]; at 1.2 µM,7% (inactive)
same,growth inhibition,[3]; at 3.7 µM,14% (inactive)
same,growth inhibition,[3]; at 11.0 µM,37% (inactive)
same,growth inhibition,[3]; at 33.0 µM,70% (active)
same,growth inhibition,[3]; at 100.0 µM,98% (active)
same,growth inhibition,[4]; at 1.2 µM,-5% (inactive)
same,growth inhibition,[4]; at 3.7 µM,-7% (inactive)
same,growth inhibition,[4]; at 11.0 µM,-6% (inactive)
same,growth inhibition,[4]; at 33.0 µM,-6% (inactive)
same,growth inhibition,[4]; at 100.0 µM,96% (active)
same,growth inhibition,[5]; at 1.2 µM,-5% (inactive)
same,growth inhibition,[5]; at 3.7 µM,-3% (inactive)
same,growth inhibition,[5]; [16],-151% (inactive) and -148% (inactive)
same,growth inhibition,[5]; at 11.0 µM,14% (inactive)
same,growth inhibition,[5]; at 33.0 µM,47% (inactive)
same,growth inhibition,[5]; [17],37% (inactive) and 47% (inactive)
same,growth inhibition,[5]; at 50.0 µM,70.1% (active) and 62.7% (inactive)
same,growth inhibition,[5]; at 100.0 µM,99% (active)
same,growth inhibition,[6]; at 1.2 µM,3% (inactive)
same,growth inhibition,[6]; at 3.7 µM,-3% (inactive)
same,growth inhibition,[6]; [16],-52% (inactive)
same,growth inhibition,[6]; at 11.0 µM,-12% (inactive)
same,growth inhibition,[6]; at 33.0 µM,-3% (inactive)
same,growth inhibition,[6]; [17],31% (inactive) and 18% (inactive)
same,growth inhibition,[6]; at 50.0 µM,56.7% (inactive) and 56.4% (inactive)
same,growth inhibition,[6]; at 100.0 µM,99% (active)
same,growth inhibition,[7]; [16],-68% (inactive) and -66% (inactive)
same,growth inhibition,[7]; [17],36% (inactive) and 47% (inactive)
same,growth inhibition,[7]; at 50.0 µM,62% (inactive) and 49.7% (inactive)
same,growth inhibition,[8]; at 1.2 µM,-6% (inactive)
same,growth inhibition,[8]; at 3.7 µM,-7% (inactive)
same,growth inhibition,[8]; at 11.0 µM,-1% (inactive)
same,growth inhibition,[8]; at 33.0 µM,6% (inactive)
same,growth inhibition,[8]; at 100.0 µM,97% (active)
same,growth inhibition,[9]; [16],-68% (inactive) and -62% (inactive)
same,growth inhibition,[9]; [17],-49% (inactive) and -39% (inactive)
same,growth inhibition,[9]; at 50.0 µM,-14.5% (inactive) and -17.3% (inactive)
same,growth inhibition,[10]; at 1.2 µM,-6% (inactive)
same,growth inhibition,[10]; at 3.7 µM,0% (inactive)
same,growth inhibition,[10]; [16],-51% (inactive) and -54% (inactive)
same,growth inhibition,[10]; at 11.0 µM,10% (inactive)
same,growth inhibition,[10]; at 33.0 µM,30% (inactive)
same,growth inhibition,[10]; [17],18% (inactive) and 54% (inactive)
same,growth inhibition,[10]; at 50.0 µM,46.5% (inactive) and 63.5% (inactive)
same,growth inhibition,[10]; at 100.0 µM,99% (active)
same,growth inhibition,[12]; at 1.2 µM,2% (inactive)
same,growth inhibition,[12]; at 3.7 µM,-9% (inactive)
same,growth inhibition,[12]; at 11.0 µM,-7% (inactive)
same,growth inhibition,[12]; at 33.0 µM,-9% (inactive)
same,growth inhibition,[12]; at 100.0 µM,99% (active)
same,growth inhibition,[13]; at 1.2 µM,-3% (inactive)
same,growth inhibition,[13]; at 3.7 µM,-5% (inactive)
same,growth inhibition,[13]; at 11.0 µM,-11% (inactive)
same,growth inhibition,[13]; at 33.0 µM,12% (inactive)
same,growth inhibition,[13]; at 100.0 µM,99% (active)
same,growth inhibition,[14]; [16],-127% (inactive) and -135% (inactive)
same,growth inhibition,[14]; [17],-30% (inactive) and -44% (inactive)
same,growth inhibition,[14]; at 50.0 µM,55.5% (inactive) and 45% (inactive)
same,growth inhibition,[15]; at 1.2 µM,-2% (inactive)
same,growth inhibition,[15]; at 3.7 µM,-3% (inactive)
same,growth inhibition,[15]; at 11.0 µM,0% (inactive)
same,growth inhibition,[15]; at 33.0 µM,6% (inactive)
same,growth inhibition,[15]; at 100.0 µM,99% (active)
